This note sets out measurements from PubChem BioAssay (Tox21).

Results filed as inconclusive are left out. Entries that show only a call come without a potency. Some compounds were tested as several samples or in several runs, with calls that do not always agree. The source made the active and inactive calls. Calls follow the shape of the dose curve; as a rule, active = well fitted cell-killing curve with a large enough effect in the repeat runs; inconclusive = weak or mixed curves, or effect the other way; inactive = flat fitted curve, though single readings scatter. Residues, ends and D or L forms follow the SMILES beside them.
Potency is read from the fitted curve at half-maximal effect.

This assay is described as follows: qHTS assay to identify small molecule antagonists of the androgen receptor (AR) signaling pathway using the MDA cell line in the presence of 0.5 nM R1881 - cell viability counter screen (AID 1259242). Also: nearly all actives have a fitted effect of over 45% in size. The settings on record: MDA-kb2 viability, CellTiter-Fluor protease fluorescence, 16 h; series mostly up to 92.4 µM. An excerpt:
U.S. Tox21 Program National Center for Advancing Translational Sciences [NCATS] NIH Chemical Genomics Center [NCGC] U.S. Environmental Protection Agency [EPA] National Institutes of Environmental Health Sciences [NIEHS] National Toxicology Program [NTP] U.S. Food and Drug Administration [FDA] Tox21 Assay Overview: Androgen receptor (AR) is an important member of the nuclear receptor family. Its signaling plays a critical role in AR-dependent prostate cancer and other androgen related diseases. Considerable attention has been given in the past decades to develop methods to study and screen for the environmental chemicals that have the potential to interfere with metabolic homeostasis, reproduction, developmental and behavioral functions. Therefore AR binding assay for screening androgen antagonists can be used to identify potential endocrine disruptors. MDA-kb2 cells (from ATCC, deposited by Wilson et al.) were used to screen for AR inhibitors against Tox21 compound libraries. These cells are human breast carcinoma cells that were stably transfected with a luciferase reporter gene under control of the MMTV promoter that contains response elements for both androgen receptor (AR) and glucocorticoid receptor (GR). The current screening for identification of AR inhibitors against Tox21 libraries used lower concentration of (0.5 nM) R1881 as a stimulator. The cytotoxicity of the Tox21 compound libraries against MDA-kb2 cell line was tested by measuring live-cell protease activity using CellTiter-Fluor assay in the same wells.
Tox21 Assay Protocol Summary: MDA-kb2 cells (cells cultured without CO2) were dispensed at 3,000 cells/well in 4 uL of culture medium into white wall/solid-bottom 1536-well plates (Corning Life Sciences, Corning, NY) using a Multidrop Combi (ThermoFisher Scientific, Waltham, MA) dispenser. After the assay plates were incubated at a 37C and 0% CO2 for 5 hr, 23 nL of compounds dissolved in DMSO, positive controls or DMSO only was transferred to the assay plate by a Pintool station (Kalypsys, San Diego, CA). The transfer of compounds was followed by the addition of 1 uL of 0.5 nM (final concentration) agonist (R1881)/culture medium using a Flying Reagent Dispenser (FRD, Aurora Discovery, San Diego, CA). The plates were incubated at 37C and 0% CO2 for 16 hr. For cytotoxicity assay, 1 uL of CellTiter-Fluor reagent (Promega Corporation, Madison, WI) was added to each well using the FRD and after 30 min incubation at 37C and 0% CO2, The fluorescence intensity was measured using ViewLux plate reader (PerkinElmer, Shelton, CT).
For the compound `O=c1cc[nH]c(=S)[nH]1`, the Potency result is “inactive”.
Take `Nc1ccc(S(=O)(=O)Nc2nccs2)cc1`: the Potency entry is “inactive”.
As for `CC(O)CN(CCN(CC(C)O)CC(C)O)CC(C)O` (stereo not given), the Potency entry is “inactive”.
As to `O=C(O)CCCCC(=O)O`, the Potency entry is “inactive”.
The entry for `NC(N)=NC(=O)c1nc(Cl)c(N)nc1N` is “inactive”.
To `CCOc1ccc(NC(=O)CC(C)O)cc1` (stereo not given) belongs “inactive”; to `COC(=O)[C@H](Cc1ccccc1)NC(=O)[C@@H](N)CC(=O)O` (H-Asp-Phe-OMe), “inactive”.
The entry for `COc1c2occc2cc2ccc(=O)oc12` is “inactive”; for `c1ccc2[nH]ccc2c1` it is 9.53 µM (active) and inactive.
As for `Cc1ccc(S(=O)(=O)NC(=O)NN2CCCCCC2)cc1`, the Potency entry was “inactive”.
The entry for `Nc1ccn([C@H]2CC[C@@H](CO)O2)c(=O)n1` is “inactive”.
`COc1ccc2[nH]cc(CCNC(C)=O)c2c1`: the Potency entry is “inactive”.
The entry for `O=C(c1ccccc1)c1ccccc1` is “inactive”; for `Nc1ccc(O)c(C(=O)O)c1` it is “inactive”; for `CCCCC(CC)COC(=O)/C=C/c1ccc(OC)cc1` (stereo not given) it is “inactive”.
The entry for `CNC[C@H](O)c1cccc(O)c1` is “inactive”; for `Oc1ccc(/C=C/c2cc(O)cc(O)c2)cc1` it is “inactive”; for `O=NO` it is “inactive”.
With `CCCC(CCC)C(=O)O`, the Potency entry is “inactive”.
On to `O=C(O)CS`, for which the Potency entry was “inactive”.
Regarding `CC1(C)[C@@H]2CC[C@@]1(C)C(=O)C2`, the Potency result is “inactive”.
`O=C(O)c1cc(N=Nc2ccc(S(=O)(=O)Nc3ccccn3)cc2)ccc1O`: the Potency is 27.4 µM (active) and inactive.
To `O=C(O)C(=O)O` belongs “inactive”; to `O=S(=O)(O)NC1CCCCC1`, “inactive”.
The entry for `CCCNC(=O)NS(=O)(=O)c1ccc(Cl)cc1` is “inactive”; for `O=C(O)CCC(=O)O` it is “inactive”; for `CCCCOC(=O)CC(CC(=O)OCCCC)(OC(C)=O)C(=O)OCCCC` it is “inactive”.
For `OC(Cn1cncn1)(Cn1cncn1)c1ccc(F)cc1F`, the Potency result is “inactive”.
As to `Nc1ccc(C(=O)O)cc1`, the Potency result was “inactive”.
The entry for `NNC(=O)c1ccncc1` is “inactive”.
The entry for `CC(=O)NS(=O)(=O)c1ccc(N)cc1` is “inactive”; for `CC(O)C(=O)O` (stereo not given) it is “inactive”; for `Cc1cc(=O)[nH]c(=S)[nH]1` it is “inactive”.
For `Cc1noc(NS(=O)(=O)c2ccc(N)cc2)c1C`, the Potency result was “inactive”.
To `O=C(O)c1cccnc1` belongs “inactive”; to `CCCCC1C(=O)N(c2ccccc2)N(c2ccccc2)C1=O`, “inactive”.
To `CCCCCCCCCCCCCCCC(=O)O` belongs “inactive”; to `CCCN(CCC)S(=O)(=O)c1ccc(C(=O)O)cc1`, “inactive”.
To `CCCC(O)C(CC)CO` (stereo not given) belongs “inactive”.
With `CC(=O)OCC(COC(C)=O)OC(C)=O`, the Potency result is “inactive”.
